These results are taken from PubChem BioAssay (NCATS).

Results filed as inconclusive are left out. Unmarked numbers belong to inactive results. Calls of active or inactive are those of the source. The call rests on the fitted dose curve; in most records, active means well fitted cell-killing curve with a large enough effect; inconclusive means small, poorly fitted or top-dose-only effect, or effect the other way; inactive means flat fitted curve, though single readings scatter.
On the % scale 0 is the no-effect control and ±100 the full control effect; potency means the concentration at half of the fitted maximal effect.

This experiment relates to HeLa. Nature of the experiment: Primary qHTS to identify gynecologic anti-cancer compounds using libraries of approved drugs and bioactive compounds (AID 1345084). Further: nearly all actives have a fitted effect of over 55% in size. Particulars: Gynecologic cancer cell panel viability, ATPlite luminescence, 48 h; series mostly up to 57.5 µM; activity change, negative = cytotoxicity: at the top concentration. A digest of the protocol: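 Cells, 1,000 per well, were allowed to settle for 16 h at 37 C before compound addition. Five concentrations were tested for 48 h, and viability was read by ATPlite luminescence after 15 min at room temperature.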
A general note: Quantitative high-throughput screening tests each substance at several concentrations.
On to `CN1C[C@H](CNC(=O)OCc2ccccc2)C[C@@H]2c3cccc4c3c(cn4C)C[C@H]21`, for which the “activity change, negative = cytotoxicity” value is -15.8%.
On the same count and under the same terms, next, `COc1ccc(C(=O)c2c(C)n(CCN3CCOCC3)c3ccccc23)cc1`: 0.0824%.
Same read-out and setting: next, `CCOC(=O)C1(c2ccccc2)CCN(CCC(C#N)(c2ccccc2)c2ccccc2)CC1`: -5.72%; `Clc1ccc(CCC(Cn2ccnc2)Sc2c(Cl)cccc2Cl)cc1` (stereo unspecified): -4.82%.
On the same count and under the same terms, the figure for `c1ccc(C2CC2)c(OCC2=NCCN2)c1` is -14%; for `N#CC(C#N)=Cc1ccc(O)c(O)c1` it is -20.4%.
For the molecule `C=C1C[C@@H]2[C@H](CC[C@]3(C)C(=O)CC[C@@H]23)[C@@]2(C)C=CC(=O)C=C12`, the “activity change, negative = cytotoxicity” value is -9.1%.
Still for that read-out and setting: the figure for `CCC(=O)C(CC(C)N(C)C)(c1ccccc1)c1ccccc1` (stereo unspecified) is -2.53% [at 116 µM]; for `CC[C@@H](CO)NC(=O)[C@@H]1C=C2c3cccc4[nH]cc(c34)C[C@H]2N(C)C1` it is -7.49%; for `COc1ccc2c(c1OC)CN1CCc3cc4c(cc3C1C2)OCO4` (stereo unspecified) it is -0.312%.
For `CC(C)CC(N(C)C)C1(c2ccc(Cl)cc2)CCC1` (stereo unspecified), the “activity change, negative = cytotoxicity” value is -0.41%.
On the same count and under the same terms, next, `C[C@]12CCC(=O)C(O)=C1CC[C@@H]1[C@@H]2CC[C@]2(C)C(=O)CC[C@@H]12`: -0.0547%; `CC(=O)Nc1cc([As](=O)(O)O)ccc1O`: 0.464%.
Turning to `CCCC1CCCCN1` (stereo unspecified), the “activity change, negative = cytotoxicity” value was 1.7%.
For `CNC(=O)c1ccc(N2C(=S)N(c3ccc(C#N)c(C(F)(F)F)c3)C(=O)C23CCC3)cc1F`, the “activity change, negative = cytotoxicity” value was 11.9%.
On the same count and under the same terms, next, `Cc1cc(SCc2sc(-c3ccc(C(F)(F)F)c(F)c3)nc2C)ccc1OCC(=O)O`: 8.25%.
Consider `C[C@]12CC[C@H]3[C@@H](CCC4=CC(=O)CC[C@@H]43)[C@@H]1CC[C@@H]2OC(=O)CCc1ccccc1`, for which the Potency is 3.55 µM (active).
Turning to `N[C@@H]1C[C@H]1c1ccccc1`, the “activity change, negative = cytotoxicity” value was 8.11%.
Regarding `O=c1[nH]c2ccccc2n1C1CCN(CCCC(c2ccc(F)cc2)c2ccc(F)cc2)CC1`, the Potency entry is “inactive”.
For `CC1NCCOC1c1ccccc1` (stereo unspecified), the “activity change, negative = cytotoxicity” value was -0.932%.
On to `Oc1ccc(Cl)cc1Cc1ccccc1`, for which the Potency result was “inactive”.
Take `N[C@@H](Cc1ccc(N(CCCl)CCCl)cc1)C(=O)O`: the “activity change, negative = cytotoxicity” value is -10.8%.
On the same count and under the same terms, next, `CCC(COC(=O)c1cc(OC)c(OC)c(OC)c1)(c1ccccc1)N(C)C` (stereo unspecified): 5.25%; `CC[N+]1(C)CCCC(OC(=O)C(O)(c2ccccc2)c2ccccc2)C1` (stereo unspecified): -7.45%.
On the same count and under the same terms, the figure for `Clc1cccc(N2CCNCC2)c1` is -14.6%; for `CN(C)CCc1ccc(O)cc1` it is -1.78%.
